Hits are enriched below; roughly 0.84% of the tested compounds scored in any of these assays.
SRC1 TRFRET art: TR-FRET artefact, counter-screen to PPARgamma/SRC-1 agonist assay | TR-FRET detection artefact counter-screen, emission ratio; hits give high values | TR-FRET ratio at 8 µM | hit rate 0.34% among 99,000 | AID 1051; in the data active means TR-FRET ratio above about 2300
TR-FRET SRC-2 ct: counter-screen for PPARgamma SRC-2 recruitment agonists: TR-FRET artefact; hit rate 0.4% among 200,000; hits give high values; TR-FRET ratio at 8 µM; AID 1049
PPARg SRC-2 ag: PPARgamma-driven SRC-2 recruitment agonism. activation, % at 8 µM. AID 1032. PPARgamma LBD-SRC-2 recruitment, biochemical. hit rate 0.34% among 200,000. P37231; in the data active means activation above about 22%;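 further: 0% = vehicle and 100% = reference agonist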
PPARg SRC-1 ag: promotes SRC-1 coactivator recruitment by human PPARgamma. P37231. PPARgamma-SRC-1 coactivator recruitment biochemical assay. activation, % at 8 µM. hit rate 0.41% among 200,000; in the data active means activation above about 19%;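 further: 0% = DMSO and 100% = reference agonist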
PPARg SRC3 recr: PPARgamma-driven SRC-3 recruitment agonism | biochemical PPARgamma/SRC-3 coactivator recruitment assay | activation, % at 8 µM | hit rate 0.26% among 200,000 | AID 731; in the data active means activation above about 23%;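 further: 0% = DMSO and 100% = reference agonist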
SRC3 TRFRET art: TR-FRET artefact, counter-screen to PPARgamma/SRC-3 agonist assay | TR-FRET ratio at 8 µM | hit rate 0.39% among 99,000 | PPARgamma/SRC-3 format; hits give high values
PPARg SRC2 ag: confirmation of agonists of SRC-2 recruitment by human PPARgamma; biochemical SRC-2 recruitment by PPARgamma; activation, % at 8 µM; shares compounds with PPARg SRC3 recr; hit rate 52% among 790; in the data active means activation above about 22%;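 further: 0% = vehicle alone and 100% = reference agonist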
PPARg SRC1 ag: confirmation of agonists of SRC-1 recruitment by human PPARgamma; hit rate 43% among 790; PPARgamma–SRC-1 coactivator recruitment biochemical assay; activation, % at 8 µM; shares compounds with PPARg SRC3 recr; in the data active means activation above about 20%;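 further: 0% = vehicle wells and 100% = reference agonist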
PPARg SRC3 conf: confirmation of agonists of SRC-3 recruitment by human PPARgamma; shares compounds with PPARg SRC3 recr; hit rate 29% among 790; activation, % at 8 µM; biochemical PPARgamma-SRC-3 coactivator recruitment, agonist mode; AID 1301; in the data active means activation above about 24%;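 further: 0% = vehicle wells and 100% = reference agonist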
Target sequence (P37231 whole entry, looked up): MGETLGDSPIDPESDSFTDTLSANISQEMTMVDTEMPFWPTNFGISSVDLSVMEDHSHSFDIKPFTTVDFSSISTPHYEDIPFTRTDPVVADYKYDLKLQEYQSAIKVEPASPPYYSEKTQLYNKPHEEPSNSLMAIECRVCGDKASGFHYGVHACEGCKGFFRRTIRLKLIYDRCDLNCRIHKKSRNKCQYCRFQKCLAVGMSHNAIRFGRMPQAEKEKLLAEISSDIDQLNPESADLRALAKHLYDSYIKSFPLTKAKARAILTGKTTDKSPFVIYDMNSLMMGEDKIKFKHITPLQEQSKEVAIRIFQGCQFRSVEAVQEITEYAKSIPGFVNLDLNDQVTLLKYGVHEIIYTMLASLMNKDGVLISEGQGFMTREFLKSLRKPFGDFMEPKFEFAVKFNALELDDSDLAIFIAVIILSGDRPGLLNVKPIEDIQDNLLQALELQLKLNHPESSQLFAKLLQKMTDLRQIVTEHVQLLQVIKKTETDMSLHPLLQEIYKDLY
Target sequence (Q9Y6Q9 whole entry, looked up): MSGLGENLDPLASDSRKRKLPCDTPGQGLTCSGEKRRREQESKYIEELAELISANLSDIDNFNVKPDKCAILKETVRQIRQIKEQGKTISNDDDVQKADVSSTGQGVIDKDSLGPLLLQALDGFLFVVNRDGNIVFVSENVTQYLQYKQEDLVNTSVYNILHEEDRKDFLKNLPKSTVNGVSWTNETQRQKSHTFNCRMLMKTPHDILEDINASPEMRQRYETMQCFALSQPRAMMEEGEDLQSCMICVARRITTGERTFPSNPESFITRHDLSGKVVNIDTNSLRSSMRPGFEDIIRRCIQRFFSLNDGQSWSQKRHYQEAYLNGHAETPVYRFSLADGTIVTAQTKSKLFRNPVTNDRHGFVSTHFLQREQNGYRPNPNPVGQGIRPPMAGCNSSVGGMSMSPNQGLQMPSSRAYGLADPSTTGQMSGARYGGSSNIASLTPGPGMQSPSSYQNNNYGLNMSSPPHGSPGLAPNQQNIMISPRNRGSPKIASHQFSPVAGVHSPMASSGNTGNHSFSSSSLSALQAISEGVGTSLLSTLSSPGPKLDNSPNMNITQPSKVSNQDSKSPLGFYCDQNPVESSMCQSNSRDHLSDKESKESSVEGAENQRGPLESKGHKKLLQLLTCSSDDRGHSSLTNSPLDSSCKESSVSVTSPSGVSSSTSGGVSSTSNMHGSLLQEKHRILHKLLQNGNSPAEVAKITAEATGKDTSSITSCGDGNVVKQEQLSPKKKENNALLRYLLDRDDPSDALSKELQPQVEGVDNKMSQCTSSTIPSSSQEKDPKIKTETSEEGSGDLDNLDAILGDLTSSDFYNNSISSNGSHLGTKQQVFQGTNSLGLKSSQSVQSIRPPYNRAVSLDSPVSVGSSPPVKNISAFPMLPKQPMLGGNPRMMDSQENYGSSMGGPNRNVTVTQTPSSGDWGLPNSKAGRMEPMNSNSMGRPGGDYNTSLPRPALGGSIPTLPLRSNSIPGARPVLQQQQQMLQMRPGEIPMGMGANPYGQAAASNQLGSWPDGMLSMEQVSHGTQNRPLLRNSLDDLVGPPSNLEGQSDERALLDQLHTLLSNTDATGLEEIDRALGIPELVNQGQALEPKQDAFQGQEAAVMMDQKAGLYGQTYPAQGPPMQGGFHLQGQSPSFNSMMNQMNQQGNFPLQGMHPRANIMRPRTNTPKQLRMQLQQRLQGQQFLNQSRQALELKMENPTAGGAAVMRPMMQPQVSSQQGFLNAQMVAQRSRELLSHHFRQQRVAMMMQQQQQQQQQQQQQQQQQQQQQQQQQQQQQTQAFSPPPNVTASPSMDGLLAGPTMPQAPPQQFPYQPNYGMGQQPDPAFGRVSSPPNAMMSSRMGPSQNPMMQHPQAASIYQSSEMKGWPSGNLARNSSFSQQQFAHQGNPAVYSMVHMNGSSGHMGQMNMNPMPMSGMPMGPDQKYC
The depositor's hits bear a star; x = no result given. Unless noted, no stated cut-off is given here; in the data, active means TR-FRET ratio above about 2000; inactive means the rest.

SMILES	SRC1 TRFRET art	TR-FRET SRC-2 ct	PPARg SRC-2 ag	PPARg SRC-1 ag	PPARg SRC3 recr	SRC3 TRFRET art	PPARg SRC2 ag	PPARg SRC1 ag	PPARg SRC3 conf
O=C1CCCN1CCCNC(=S)Nc1ccc(Nc2ccccc2)cc1	2144	1621	13.9	23.8*	10.6	1767	9.4	5.2	4.6
Cc1cc(CNCc2c(C(=O)N3CCCCCCC3)nc3ccc(Cl)cn23)nn1C	1654	1413	-2.8	1.4	-0.6	1493	x	x	x
CCOCc1nnc(NC(=O)c2cc(OC)c(OC)c(OC)c2)s1	1597	1397	0.5	-5.2	1.2	1632	x	x	x
CCN(CC)CCNC(=O)CSc1c2c(nc3cc(Cl)ccc13)CCCC2	3055*	2230*	46.5*	23.2*	24.8*	2600*	32.6*	22.1*	22.4
N#Cc1ccsc1NC(=O)CN1CCN(S(=O)(=O)c2ccc3ccccc3c2)CC1	2399*	2346*	27.8*	18.6	8.0	2536*	11.2	9.9	5.5
O=C(Nn1c(O)c(C=C2N=c3ccccc3=N2)sc1=S)c1cccc(Cl)c1	x	1764	15.4	15.0	27.4*	x	23.0*	15.4	10.4
COc1cccc(C(=O)N=c2sc3cc(S(C)(=O)=O)ccc3n2C)c1	1973	1798	19.1	26.8*	16.3	1660	13.6	6.4	4.4
CCOC(=O)/C(C#N)=C\C=C1C=CN(C)C=C1	x	1925	31.8*	24.2*	21.4	x	14.6	9.1	8.8
CSc1nc2sc3c(c2c(=O)[nH]1)CCCC3	x	1485	2.8	0.5	2.8	x	x	x	x
NS(=O)(=O)c1ccc(CNC(=O)c2cc(-c3ccccn3)nc3ccc(Cl)cc23)cc1	3155*	2879*	64.1*	62.7*	54.3*	3729*	33.2*	27.0*	18.4
COc1ccccc1NC(=O)c1ccc(-n2cncn2)nc1	1830	1534	0.2	-5.4	-4.5	1488	x	x	x
Cc1nn(C)c(C)c1CNC(=O)Nc1cccc(Cl)c1C	1642	1409	-7.0	-5.4	-0.8	1520	x	x	x
Cc1ccccc1OCc1nc2ccccc2[nH]1	1770	1505	1.9	3.2	-0.8	1739	x	x	x
CC(=O)NC(Cc1ccc(F)cc1)C(=O)NC1CCN(c2ncccc2[N+](=O)[O-])CC1 (stereo not drawn)	2202	1576	4.5	6.1	5.0	1761	x	x	x
CC1=NNC(=O)C1CCC(=O)N/N=C(\C)c1ccccc1 (stereo not drawn)	1740	1390	-1.3	0.4	1.6	1476	x	x	x
CN(C)c1ccc(NC(=O)Nc2ccc3snnc3c2)cc1	x	1850	20.6	22.7*	36.3*	x	4.2	1.4	2.9
Cc1ccc(C2C(C(=O)c3ccco3)=C(O)C(=O)N2c2nnc(C)s2)cc1 (stereo not drawn)	x	1957	19.9	24.1*	33.7*	x	13.9	12.1	10.3
CC(Nc1ccc(Br)cn1)c1cc(Cl)ccc1O (stereo not drawn)	x	1617	36.6*	77.9*	51.8*	x	32.9*	50.8*	41.1*
CN(C)/C=N/C(=S)Nc1ccc(Cl)cc1Cl	1704	1341	1.3	15.1	2.8	1290	x	x	x
Cc1ccccc1NC(C)C(=O)N/N=C/c1ccccc1OCc1cccc(Br)c1 (stereo not drawn)	x	1387	2.2	-2.1	0.3	x	x	x	x
CC1=NC(=O)C(N=Nc2cccc3ccccc23)N1c1ccccc1 (stereo not drawn)	x	1602	6.4	4.2	4.6	x	x	x	x
Cc1cccc(-n2cc(-c3ccccc3)c3c(N4CCOCC4)ncnc32)c1	1664	1434	-8.3	-3.0	-2.6	1471	x	x	x
CCCCn1c(NC(=O)c2ccccc2Cl)c(C#N)c2nc3ccccc3nc21	x	1951	21.8	13.4	23.1	x	x	x	x
CC1(C)Oc2ccc(C(=O)NN)cc2NC1=O	1681	1696	5.7	7.5	2.9	1628	x	x	x
O=C(Nc1ccc(-c2nc3ccc(NC(=O)c4cccs4)cc3[nH]2)cc1)c1cccs1	x	1552	27.4*	20.7*	11.6	x	10.7	1.4	4.6
SMILES	SRC1 TRFRET art	TR-FRET SRC-2 ct	PPARg SRC-2 ag	PPARg SRC-1 ag	PPARg SRC3 recr	SRC3 TRFRET art	PPARg SRC2 ag	PPARg SRC1 ag	PPARg SRC3 conf
CCn1c(=O)cc(SCC(=O)NCCCN2CCN(c3ccc(F)cc3)CC2)c2ccccc21	x	3656*	80.7*	87.4*	101.4*	x	38.2*	23.4*	25.4*
CCN(C(=O)COC(=O)c1cc(-c2cccc3ccccc23)nc2ccccc12)C1CCS(=O)(=O)C1 (stereo not drawn)	2115	1710	22.2*	11.4	10.4	2078*	9.6	7.5	5.4
O=c1c(O)c(-c2ccc(O)cc2O)oc2cc(O)cc(O)c12	1969	1591	7.3	22.6*	8.8	1822	-4.6	-5.1	-0.3
O=C(O)c1cn(-c2ccc(N3CCCC3)c(F)c2)c2c(F)c(F)c(F)cc2c1=O	4223*	3278*	67.8*	67.3*	38.1*	3524*	-4.9	-4.0	3.7
C#CCn1c(=NC(=O)c2sc3ccccc3c2Cl)sc2cc(S(N)(=O)=O)ccc21	2366*	2057*	32.9*	13.4	15.8	2062*	32.9*	21.5*	14.9
CCN(CC)c1ccc(/C=C2\NC(=O)NC2=O)cc1	2555*	1573	25.4*	14.9	12.6	1594	11.2	9.3	6.6
Cc1ccc(CNC(=O)Cn2cccc2C(=O)c2ccccc2C)cc1	1729	1444	6.9	6.0	4.6	1741	x	x	x
CCSC1=NSC2=NC(=O)/C(=C\c3coc4ccccc4c3=O)C(=N)N12	1609	1696	12.8	8.0	22.9*	1460	9.0	8.1	19.5
COC(=O)c1[nH]nc(C(=O)OC(C)(C)C)c1-c1ccccc1	1900	1599	3.8	3.4	2.8	1619	x	x	x
CCOc1cccc2cc(C(=O)Nc3ccccc3-c3ccccc3)c(=O)oc12	1745	1460	-9.0	-4.1	0.6	1345	x	x	x
Cc1ccc(Cc2ccc(C(=O)NNC(N)=S)o2)cc1	1590	1208	-4.3	-4.5	0.3	1600	x	x	x
Cc1ccc2nc(NC(=S)NC(=O)c3ccco3)sc2c1	2516*	2308*	28.8*	21.6*	18.9	2144*	55.7*	44.0*	37.2*
COc1ccc(C(=O)N2CCN(C(C)=O)CC2)cc1S(=O)(=O)N1CCOCC1	1662	1448	-7.1	-9.0	-5.6	1498	x	x	x
O=C1c2ccccc2-c2cccc(NS(=O)(=O)c3ccc(C(F)(F)F)cc3)c21	x	1656	11.2	12.5	30.9*	x	24.0*	21.7*	14.4
CCn1c(=O)cc(SCC(=O)N2CCOCC2)c2ccccc21	x	2862*	54.7*	45.3*	81.8*	x	34.5*	22.0*	22.3
